The campaign covered roughly 4,800 compounds. About 410 (8.5%) showed an effect of 50% or more. Shown is part of a subset that was picked to be rich in strong results.
Tested on: Plasmodium falciparum
Experiment: Confirmatory screen in NF54 pLDH assay, in single point, at 2uM, 72h
Format: functional, Erythrocyte
Conditions: timepoint 72 hour

Point of comparison: `N#Cc1c(CN(CCn2cccn2)Cc2cn3ccccc3c2C#N)cn2ccccc12`, “% Inhibition” value -22%. Against it:
- Cc1ccccc1-c1cc2c(N3CCN(C4CCCCC4)CC3)nccn2n1 — higher, 4%
- Cc1cc(Br)cc(N[C@H](c2cccnc2)c2ncc[nH]2)c1 — higher, 6%
- Cc1ccc2nc(C3CC3)cc(C(=O)N3C[C@@H](O)C[C@H]3CO)c2c1 — higher, -1%
- Cc1ccc2nc3c(c(N)c2c1)CCCCN3C — higher, -20%
- CC(C)c1ccc(S(=O)(=O)Nc2ccc3nc(NC(=O)c4ccccc4)sc3c2)cc1 — higher, 6%
- CN(C)c1ccc(CNC2CCCCCC2)cc1 — higher, -13%
- CN(CC(=O)Nc1ccccc1C(F)(F)F)C1CNC1 — higher, 8%
- Cc1csc(NC(=O)NCCc2cc(F)cc3c2OCOC3)n1 — higher, -14%
- COC[C@H](NCCc1cc(F)cc2c1OCOC2)C1CC1 — higher, 82%
- N#Cc1cc(O)c(-c2c(O)n[nH]c2-c2ccccc2)cc1C#N — higher, 10%
- O=c1[nH]c(=O)n(Cc2nc(-c3ccco3)no2)cc1Cl — higher, 3%
- Cc1nn(C)c(C)c1CCCN[C@@H](C)c1cccc(O)c1 — higher, 4%
- COC(=O)c1cccc(C#Cc2cccc(NC(=O)c3cnc(C)cn3)c2)c1 — higher, -9%
- Cc1ccc2nc(-c3cccc(NC(=O)c4ccc5c(c4)OCO5)c3)oc2c1 — higher, -7%
- N#CCC(=O)NC1CCC(CC2CCC(NC(=O)CC#N)CC2)CC1 (stereo not given) — higher, -2%
- Cc1ccccc1S(=O)(=O)N1CCN(c2c(C)n(-c3ccccc3)c(=O)n(CC(C)C)c2=O)CC1 — higher, 14%
- CCC(C(=O)Nc1ccc2c(c1)CN(CCc1ccc(OC)c(OC)c1)C(=O)C(C)O2)c1ccccc1 (stereo not given) — higher, 100%
- COc1ccc([C@H](C(=O)Nc2ccc(N(C)C)cc2)N(Cc2ccccc2)C(=O)Cc2ccccc2)cc1OC — higher, -14%
- COc1ccc(CNC(=O)Nc2ccc3c(c2)N(C(=O)c2ccccc2)CCC3)cc1OC — higher, 11%
- Cc1ccc(NC(=O)Cn2c(C)nc3c(-c4ccccn4)nsc3c2=O)c(C)c1 — higher, 12%
- CCOc1cc(CNc2cccc3ccccc23)cc(Br)c1OCC(=O)NC(C)(C)C — higher, 91%
- CC[C@@H](CO)NCc1cccc(OC)c1OCC(=O)NC(C)(C)C — higher, -12%
- COc1cccc(CNC(C)(C)C)c1OCC(=O)NC(C)(C)C — higher, -4%
- O=C(Nc1ccn(-c2ccccc2)n1)N1CC2CCC(O)CC2C1 (stereo not given) — higher, -3%
- Cc1nsc2ncc(C(=O)N3CCC(C)CC3)c(N3CCC(C(=O)Nc4cc(F)ccc4F)CC3)c12 — higher, 44%
- Clc1cc(CNCCc2ccccc2)ccc1OCc1ccccc1 — higher, 3%
- Cc1cnccc1NCCNCc1cccc(O)c1Cl — higher, 101%
- COc1ccccc1CNCCNC(=O)c1ccncc1 — higher, 9%
- C=CCN(CC=C)S(=O)(=O)c1ccc(S(=O)(=O)NC)cc1 — higher, -10%
- O=C(NC1CCCC1)c1cnn2c3c(cnc12)CCCCCC3 — higher, 11%
- CCn1cc(Cl)c(C(=O)N(C2CCCCC2)C2CCCCC2)n1 — higher, 10%
- Fc1cccc(F)c1-n1c(CN2CCCCC2)csc1=S — higher, -5%
- CC(C)c1c2cc3c(cc2nn1-c1ccccc1)OCCO3 — higher, -11%
- CCCCCNC(=O)NCc1ncoc1C — higher, 4%
- C[C@H](O)CNCc1ccc(Cl)cc1Cl — higher, 1%
- Cc1cc(C)cc(-n2c(=O)c3sccc3n(CC(=O)NCc3ccccc3Cl)c2=O)c1 — higher, -17%
- O=c1[nH]c2ccccc2nc1-c1cc(Br)ccc1NS(=O)(=O)c1cccc2nsnc12 — higher, 3%
- CNc1nc(N2C[C@H](C)[C@@](O)(C3CC3)C2)nc2c1CCC2 — higher, 1%
- Fc1ccccc1N1CCN(c2c3c(nc4nc(Cc5ccc(Cl)cc5)nn24)CCCC3)CC1 — higher, 7%
- Cc1cc(-c2ccccc2)c(C#N)c(=O)n1C(=O)c1ccc(C#N)cc1 — higher, 11%
- Brc1cc(Br)c2nc(-c3ccc(C4CCCCC4)cc3)ccc2c1 — higher, 12%
- Cc1[nH]c2ccnn2c(=O)c1CC(=O)N1CC[C@H](C)c2cccc(O)c21 — higher, 2%
- CCN(CC)c1nc(-c2ccccc2)c(C#N)c(N)c1C#N — higher, 12%
- O=C(CN1CCOC2CCCCC21)N1CCOC2CCCCC21 (stereo not given) — higher, -9%
- O=C(CN1CCC[C@H]1C1CCCC1)NCC1CCCCC1 — higher, 61%
- CC(C)N1CCC(NC(=O)NCC2CCCCCCC2)CC1 — higher, 6%
- COc1ccc(OCC(=O)Nc2ccc(N3CCn4c(nc5cc(Cl)ccc54)C3)cc2OC)cc1 — higher, -5%
- CC(C)COc1ccc(/C(N)=N/O)cc1 — higher, -20%
- Cc1ccccc1CN(Cc1ccccn1)Cc1ccnn1C — higher, -5%
- CC1CCC(N(C)C(=O)c2cc(S(=O)(=O)N3CCCCC3)ccc2N2CCCC2)CC1 (stereo not given) — higher, -10%
- Cc1cc(C(=O)N[C@H]2CCS(=O)(=O)C2)nc(N(C)C)n1 — higher, 2%
- Cc1ccc(N2C(=O)CN(CC(C)C)[C@H]3CS(=O)(=O)C[C@H]32)cc1 — higher, 14%
- Cc1cccc(NC(=O)CCC(=O)OCC(F)(F)C(F)F)c1C — higher, 1%
- CC(C)(C)[C@H]1CCc2c(sc(NC(=O)C3(F)C(F)(F)C(F)(F)C(F)(F)C(F)(F)C3(F)F)c2C#N)C1 — higher, 51%
- N#Cc1c(NC(=O)CN2CCC[C@@H]2CO)sc2c1CCCCC2 — higher, 0%
- COCCN(CC(N)=O)CC(=O)NCc1ccccc1F — higher, 9%
- COCCNc1nc(-c2ccccc2OC)c2c(N)n(-c3ccc(F)cc3)nc2n1 — higher, -5%
- COc1ccc(CCNc2nc(-c3ccc(OC)cc3F)c3c(N)n(-c4ccc(Cl)cc4)nc3n2)cc1 — higher, 40%
- CC(C)(C)n1nc2nc(NCCN3CCCCC3)nc(-c3ccc(F)c(Cl)c3)c2c1N — higher, 76%
- CN(Cc1ccsc1)C(=O)c1cc2ccccc2[nH]1 — higher, 17%
- FC(F)Oc1ccc(-c2c[n+](-c3cccc(C(F)(F)F)c3)c3n2CCCCC3)cc1 — higher, 42%
- CCOc1nc(C)nc2cc(-c3ccccc3)n(Cc3ccccc3)c12 — higher, 13%
- CCOc1ccc(-[n+]2cc(-c3ccccc3)n3c2CCC3)cc1 — higher, 70%
- Cc1ccc(-c2c[n+](-c3ccc(OC(F)F)cc3)c3n2CCCCC3)cc1 — higher, 60%
- COc1ccc(CC(=O)NCc2nnc3n2CCC3)cc1 — higher, 9%
- Cn1c(-c2ccc(Br)cc2)c[n+](CC(=O)c2ccc(Br)cc2)c1N — higher, -4%
- COc1ccc(C(=O)C[n+]2nc(CNc3ccc(Br)cc3)n3c2CCCCC3)cc1 — higher, 82%
- COc1ccc(C(=O)C[n+]2cc(-c3ccc(OC)cc3)n3c2CCCC3)cc1 — higher, 65%
- Cn1c(-c2ccc(Cl)c(Cl)c2)c[n+](CC(=O)c2ccc(F)cc2)c1N — higher, -12%

— ChEMBL document CHEMBL4888484, “Replenishing the malaria drug discovery pipeline: Screening and hit evaluation of the MMV Hit Generation Library 1 (HGL1) against asexual blood stage Plasmodium falciparum ,using a nano luciferase reporter read-out” (2022)
